Source: PubChem BioAssay (NCATS)
A number with no mark means an inactive call. Inconclusive results are not listed. Entries that show only a call come without a potency. Calls of active or inactive are those of the source. Unless noted, the call rests on the fitted dose curve.

What was measured:
[1] = target: Cytochrome P450 1A2 (Homo sapiens) (UniProt P05177); experiment: p450-cyp1a2 (AID 410); further: potency means the concentration at half of the fitted maximal effect
Procedure, shortened: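 Luminescent readout of luciferin formed from Luciferin-ME by human CYP1A2; data normalized against complete inhibition by 57 uM furafylline. Enzyme 20nM, substrate 100uM at Km, 100mM KPO4 buffer, 60 min reaction at room temperature.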

[2] = target: Mitogen-activated protein kinase 10 (Mus musculus) (UniProt Q61831); experiment: JNK3 AlphaScreen Assay (AID 530; active means well fitted curve in either direction with a large enough effect, not every such curve was filed as active;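 further: kinase came from lysate of stimulated human HepG2 cells; signal reports phosphorylation of biotinylated GST-cJun 1-79 at Ser73 with 10 µM ATP; series mostly up to about 57 µM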)
Procedure, shortened: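 Inhibitors reduce antibody binding to phosphorylated biotin-cJun, lowering AlphaScreen luminescence. Lysates from HepG2 cells pre-activated by IL-1beta plus TNF-alpha supplied JNK3; compounds were titrated.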

[3] = target: 3',5'-cyclic-AMP phosphodiesterase 4B (Homo sapiens) (UniProt Q07343); experiment: qHTS Assay for Inhibitors of PDE-IV (AID 607; active means well fitted activation curve with a large enough effect in the main read-out, with a control signal flat, not every such curve was filed as active)
3',5'-cyclic-AMP phosphodiesterase 4B (Homo sapiens), sequence (Q07343 whole entry, looked up): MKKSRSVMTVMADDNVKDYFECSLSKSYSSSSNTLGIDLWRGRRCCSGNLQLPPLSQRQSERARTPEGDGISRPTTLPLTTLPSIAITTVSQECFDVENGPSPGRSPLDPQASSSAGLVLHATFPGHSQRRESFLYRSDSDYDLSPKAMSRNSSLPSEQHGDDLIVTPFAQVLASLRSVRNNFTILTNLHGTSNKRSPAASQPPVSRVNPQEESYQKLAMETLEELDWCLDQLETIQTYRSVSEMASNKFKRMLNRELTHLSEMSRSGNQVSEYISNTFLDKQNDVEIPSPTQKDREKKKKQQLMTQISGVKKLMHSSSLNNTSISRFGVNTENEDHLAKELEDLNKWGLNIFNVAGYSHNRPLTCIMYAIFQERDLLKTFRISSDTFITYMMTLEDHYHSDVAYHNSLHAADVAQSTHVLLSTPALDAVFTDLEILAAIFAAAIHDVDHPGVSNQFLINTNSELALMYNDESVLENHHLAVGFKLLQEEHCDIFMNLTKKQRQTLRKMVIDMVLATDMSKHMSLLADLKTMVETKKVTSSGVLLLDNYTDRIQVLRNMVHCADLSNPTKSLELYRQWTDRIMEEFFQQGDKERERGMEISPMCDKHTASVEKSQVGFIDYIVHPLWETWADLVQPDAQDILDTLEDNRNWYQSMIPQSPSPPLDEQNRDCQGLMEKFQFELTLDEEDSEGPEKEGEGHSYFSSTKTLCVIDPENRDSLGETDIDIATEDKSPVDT
Procedure, shortened: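 Live HEK293 cells with a modified cyclic nucleotide-gated (CNG) channel report intracellular cAMP via membrane-potential dye fluorescence (ex 535/em 590 nm). Endogenous PDE-IV was targeted. Compounds were tested at up to 22.9 uM final; RO 20-1724 100 uM served as control.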

[4] = target: Glucocorticoid receptor (Homo sapiens) (UniProt P04150); experiment: GR-EFC Redistribution (AID 451); conditions: CHO-K1 GR-EFC translocation, beta-gal luminescence, 2 h; further: potency means the concentration at half of the fitted maximal effect
Glucocorticoid receptor (Homo sapiens), sequence (P04150 whole entry, looked up, the tested form may be a part): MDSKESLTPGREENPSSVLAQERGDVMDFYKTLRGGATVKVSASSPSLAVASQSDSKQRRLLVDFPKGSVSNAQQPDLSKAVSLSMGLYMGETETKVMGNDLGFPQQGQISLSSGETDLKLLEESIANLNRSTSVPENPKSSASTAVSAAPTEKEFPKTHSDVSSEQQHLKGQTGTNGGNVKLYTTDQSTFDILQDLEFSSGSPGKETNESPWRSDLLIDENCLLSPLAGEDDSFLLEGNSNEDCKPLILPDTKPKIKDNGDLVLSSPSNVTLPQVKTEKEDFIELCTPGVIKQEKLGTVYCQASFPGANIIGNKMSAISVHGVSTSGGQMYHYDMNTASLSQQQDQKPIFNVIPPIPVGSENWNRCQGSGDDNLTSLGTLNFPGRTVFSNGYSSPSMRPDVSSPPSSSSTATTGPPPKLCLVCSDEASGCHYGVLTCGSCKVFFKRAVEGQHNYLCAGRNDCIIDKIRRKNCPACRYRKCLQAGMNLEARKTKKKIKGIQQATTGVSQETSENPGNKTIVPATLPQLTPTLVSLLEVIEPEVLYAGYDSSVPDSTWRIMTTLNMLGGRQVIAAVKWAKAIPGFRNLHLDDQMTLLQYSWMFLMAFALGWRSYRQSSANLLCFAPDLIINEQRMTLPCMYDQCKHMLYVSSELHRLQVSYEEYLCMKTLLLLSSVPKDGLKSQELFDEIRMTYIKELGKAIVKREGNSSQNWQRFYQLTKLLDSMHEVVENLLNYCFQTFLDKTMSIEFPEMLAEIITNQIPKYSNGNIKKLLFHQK
Procedure, shortened: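 CHO-K1 cells stably expressing nuclear-localized β-gal enzyme acceptor and GR fused C-terminally to the enzyme donor fragment; ligand-driven nuclear translocation restores β-gal by complementation. Compounds titrated up to 46 uM final, 2 h at 37 °C; luminescence read.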

[5] = target: Cytochrome P450 2D6 (Homo sapiens) (UniProt P10635); experiment: qHTS Assay for Inhibitors and Substrates of Cytochrome P450 2D6 (AID 891; active means well fitted curve in the direction sought with a large enough effect; an effect the other way counts as inactive or inconclusive; further: nearly all actives have a fitted effect of over 60% in size; further: potency means the concentration at half of the fitted maximal effect)
Cytochrome P450 2D6 (Homo sapiens), sequence (P10635 whole entry, looked up): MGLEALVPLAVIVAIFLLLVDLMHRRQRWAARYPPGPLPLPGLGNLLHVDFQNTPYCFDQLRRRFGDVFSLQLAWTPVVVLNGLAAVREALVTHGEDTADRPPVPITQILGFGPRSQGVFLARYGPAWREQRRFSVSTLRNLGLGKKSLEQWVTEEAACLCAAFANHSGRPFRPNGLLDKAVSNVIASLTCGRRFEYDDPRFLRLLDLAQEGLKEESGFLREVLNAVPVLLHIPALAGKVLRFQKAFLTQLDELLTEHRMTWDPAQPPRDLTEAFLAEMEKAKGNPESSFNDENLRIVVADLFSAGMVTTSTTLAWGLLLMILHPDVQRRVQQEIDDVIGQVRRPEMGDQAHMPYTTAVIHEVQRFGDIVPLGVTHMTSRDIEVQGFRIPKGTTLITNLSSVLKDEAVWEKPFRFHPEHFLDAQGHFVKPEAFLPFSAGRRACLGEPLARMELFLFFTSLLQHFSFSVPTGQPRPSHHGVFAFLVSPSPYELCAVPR
Procedure, shortened: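 Human CYP2D6 (5 nM) with 30 uM Luciferin-ME EGE (at Km) in 100 mM KPO4, compound preincubated 10 min, then NADPH regeneration system for 60 min at room temperature. Luciferin read by luminescence; normalized to 1.43 uM quinidine.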

[6] = target: Cytochrome P450 2C19 (Homo sapiens) (UniProt P33261); experiment: qHTS Assay for Inhibitors and Substrates of Cytochrome P450 2C19 (AID 899; active means well fitted curve in the direction sought with a large enough effect; an effect the other way counts as inactive or inconclusive; further: nearly all actives have a fitted effect of over 60% in size; further: potency means the concentration at half of the fitted maximal effect)
Cytochrome P450 2C19 (Homo sapiens), sequence (P33261 whole entry, looked up): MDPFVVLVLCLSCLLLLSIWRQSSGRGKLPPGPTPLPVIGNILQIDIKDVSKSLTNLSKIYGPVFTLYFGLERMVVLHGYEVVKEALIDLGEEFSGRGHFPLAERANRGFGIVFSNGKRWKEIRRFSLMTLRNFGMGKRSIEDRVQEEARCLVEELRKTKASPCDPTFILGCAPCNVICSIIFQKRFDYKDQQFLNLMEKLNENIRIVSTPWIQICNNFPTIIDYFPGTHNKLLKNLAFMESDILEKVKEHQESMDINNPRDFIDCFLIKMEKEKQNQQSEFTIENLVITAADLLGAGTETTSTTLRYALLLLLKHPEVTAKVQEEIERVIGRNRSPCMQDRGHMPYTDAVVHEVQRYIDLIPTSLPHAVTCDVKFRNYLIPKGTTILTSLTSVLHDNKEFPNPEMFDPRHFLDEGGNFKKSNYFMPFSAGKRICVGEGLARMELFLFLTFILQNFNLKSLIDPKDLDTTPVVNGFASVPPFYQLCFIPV
Procedure, shortened: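 Human CYP2C19 (5nM) with Luciferin-H EGE at 10uM (its KM) in 50mM KPO4 was preincubated with compound for 10 min at 37C. NADPH regeneration started a 60 min 37C reaction. Luciferin was read by luminescence, normalized to 57uM ketoconazole.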

[7] = target: Cytochrome P450 2C9 (Homo sapiens) (UniProt P11712); experiment: qHTS Assay for Inhibitors and Substrates of Cytochrome P450 2C9 (AID 883; active means well fitted curve in the direction sought with a large enough effect; an effect the other way counts as inactive or inconclusive; further: potency means the concentration at half of the fitted maximal effect; nearly all actives have a fitted effect of over 60% in size)
Cytochrome P450 2C9 (Homo sapiens), sequence (P11712 whole entry, looked up): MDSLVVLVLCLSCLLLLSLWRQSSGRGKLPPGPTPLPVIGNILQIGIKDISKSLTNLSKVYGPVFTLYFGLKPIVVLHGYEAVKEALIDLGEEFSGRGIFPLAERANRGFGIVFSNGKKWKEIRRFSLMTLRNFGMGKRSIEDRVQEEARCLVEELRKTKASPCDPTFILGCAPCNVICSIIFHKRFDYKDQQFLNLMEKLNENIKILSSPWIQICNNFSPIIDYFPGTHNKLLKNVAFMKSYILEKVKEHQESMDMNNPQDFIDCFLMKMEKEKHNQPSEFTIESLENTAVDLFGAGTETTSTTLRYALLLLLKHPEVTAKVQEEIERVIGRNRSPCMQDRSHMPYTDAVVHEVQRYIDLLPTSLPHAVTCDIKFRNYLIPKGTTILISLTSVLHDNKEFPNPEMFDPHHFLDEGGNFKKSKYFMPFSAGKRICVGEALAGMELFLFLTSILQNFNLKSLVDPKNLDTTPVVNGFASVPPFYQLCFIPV
Procedure, shortened: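 Human CYP2C9 (10nM) hydroxylated Luciferin-H (100uM, at its KM) to luciferin in 25mM KPO4. Compound was preincubated 10 min at 37C, then NADPH regeneration started a 60 min reaction at 37C. Luminescence was read after detection reagent, normalized to 57uM sulphaphenazole.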

[8] = target: Cytochrome P450 3A4 (Homo sapiens) (UniProt P08684); experiment: qHTS Assay for Inhibitors and Substrates of Cytochrome P450 3A4 (AID 884; active means well fitted curve in the direction sought with a large enough effect; an effect the other way counts as inactive or inconclusive; further: potency means the concentration at half of the fitted maximal effect; nearly all actives have a fitted effect of over 50% in size)
Cytochrome P450 3A4 (Homo sapiens), sequence (P08684 whole entry, looked up): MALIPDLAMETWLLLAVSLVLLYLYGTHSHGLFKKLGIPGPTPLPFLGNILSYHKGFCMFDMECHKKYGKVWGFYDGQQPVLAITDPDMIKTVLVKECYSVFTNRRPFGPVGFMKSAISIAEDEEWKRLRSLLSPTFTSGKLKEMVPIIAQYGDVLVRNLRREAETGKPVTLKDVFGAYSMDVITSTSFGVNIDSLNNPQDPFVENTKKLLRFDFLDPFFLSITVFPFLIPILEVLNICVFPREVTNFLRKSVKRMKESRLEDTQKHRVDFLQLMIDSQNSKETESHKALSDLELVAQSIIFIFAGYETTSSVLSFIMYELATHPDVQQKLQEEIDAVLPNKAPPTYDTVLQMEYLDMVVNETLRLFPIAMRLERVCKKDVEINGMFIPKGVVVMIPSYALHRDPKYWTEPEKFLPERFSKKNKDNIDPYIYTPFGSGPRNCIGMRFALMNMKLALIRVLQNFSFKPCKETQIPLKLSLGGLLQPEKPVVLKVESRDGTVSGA
Procedure, shortened: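 20 nM human CYP3A4 with 25 uM Luciferin-PPXE (at KM) in 200 mM KPO4, preincubated 10 min with compound; NADPH regeneration started a 60 min RT reaction. Luciferin detected by luminescence, normalized to 57 uM ketoconazole as full inhibition.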

[9] = target: Cytochrome P450 3A4 (Homo sapiens) (UniProt P08684); experiment: qHTS Assay for Activators of Cytochrome P450 3A4 (AID 885; active means well fitted curve in the direction sought with a large enough effect; an effect the other way counts as inactive or inconclusive; further: nearly all actives have a fitted effect of over 65% in size)
Procedure, shortened: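 Quantitative HTS format: compounds preincubated with 20nM human CYP3A4 and Luciferin-PPXE substrate at KM, reaction started by NADPH regeneration, stopped after 60 min, luciferase luminescence read 20 min later.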

Cytochrome P450 1A2 (Homo sapiens), sequence (P05177 whole entry, looked up): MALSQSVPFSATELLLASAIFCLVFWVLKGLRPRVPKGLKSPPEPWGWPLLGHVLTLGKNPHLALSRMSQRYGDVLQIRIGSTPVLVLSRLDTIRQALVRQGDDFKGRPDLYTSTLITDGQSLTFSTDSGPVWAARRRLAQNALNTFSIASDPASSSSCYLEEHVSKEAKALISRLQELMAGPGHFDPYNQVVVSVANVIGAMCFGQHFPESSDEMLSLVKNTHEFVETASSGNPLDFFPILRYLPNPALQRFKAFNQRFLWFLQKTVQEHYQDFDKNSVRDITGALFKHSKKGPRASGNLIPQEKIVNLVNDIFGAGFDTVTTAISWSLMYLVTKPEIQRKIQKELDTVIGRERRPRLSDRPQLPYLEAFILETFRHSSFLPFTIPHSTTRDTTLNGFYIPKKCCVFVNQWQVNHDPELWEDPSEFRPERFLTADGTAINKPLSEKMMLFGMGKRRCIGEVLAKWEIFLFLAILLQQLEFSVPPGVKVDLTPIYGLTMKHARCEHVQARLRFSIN

## CCc1c2c(nc3cccc(OC)c13)OC(CC)C2 (centres undefined)
[1]
  Potency: 2 µM (active)
[2]
  Potency: inactive
[3]
  Potency: inactive

## O=C(Nc1ccc2ccccc2c1)[C@@H]1C[C@H]1[C@@H](NP(=O)(c1ccccc1)c1ccccc1)c1ccccc1
[1]
  Potency: 20 µM (active)
[2]
  Potency: inactive
[3]
  Potency: inactive

## COC(=O)[C@@]1(Cc2ccc(OC)cc2)[C@H]2c3cc(C(=O)N4CCCC4)n(CCc4c[nH]c5ccc(OC)cc45)c3C[C@H]2CN1C(=O)c1ccccc1
[1]
  Potency: 10 µM (active)
[2]
  Potency: inactive
[3]
  Potency: inactive

## C[C@@]1(C(NC(=O)Cc2ccc(C(F)(F)F)cc2)c2ccc(-c3ccccc3)cc2)C[C@H]1C1CCCCC1 (some centres undefined)
[1]
  Potency: inactive
[2]
  Potency: inactive

## C[C@@H](C(=O)Nc1ccc2ccccc2c1)[C@@H]1C[C@@]1(C)[C@@H](NS(=O)(=O)c1ccc(-c2ccccc2)cc1)c1ccccc1
[1]
  Potency: 12.6 µM (active)
[2]
  Potency: inactive
[3]
  Potency: inactive

## COC(=O)[C@@]1(Cc2ccc(F)cc2)[C@H]2c3cc(C(=O)N(C)C)n(Cc4cc(F)c(F)c(F)c4)c3C[C@H]2CN1C(=O)c1ccccc1
[1]
  Potency: inactive
[2]
  Potency: inactive
[3]
  Potency: inactive

## CC(Cc1ccccc1)C(=O)NCc1ccccn1 (centres undefined)
[1]
  Potency: 15.8 µM (active)
[2]
  Potency: inactive
[3]
  Potency: inactive

## COC(=O)[C@@]1(Cc2ccc(F)cc2)[C@H]2c3cc(C(=O)N(C)C)n(Cc4cccc5ccccc45)c3C[C@H]2CN1C(=O)c1ccccc1
[1]
  Potency: 6.31 µM (active)
[2]
  Potency: inactive
[3]
  Potency: inactive

## Clc1ccc(CO[C@@H](Cn2ccnc2)c2ccc(Cl)cc2Cl)cc1
[1]
  Potency: 0.1 µM (active)
[4]
  Potency: > 20.6 µM
[5]
  Potency: 0.199 µM (active)
[6]
  Potency: 0.0631 µM (active)

## CC(=O)N1CC2(CC2)CC1c1ccccc1 (centres undefined)
[1]
  Potency: inactive
[2]
  Potency: inactive
[3]
  Potency: inactive

## CCC#CCOCC(=O)Nc1ccccc1
[1]
  Potency: 25.1 µM (active)
[2]
  Potency: inactive
[3]
  Potency: inactive

## CC(C)C[C@@H](CC(=O)N[C@@H](CCC(=O)O)CC(=O)O)NC(=O)[C@@H]1CNCC[C@H]1NC(=O)C[C@@H](NC(=O)C[C@H](Cc1ccccc1)NC(=O)[C@@H]1CCCC[C@H]1N)C(C)C
[1]
  Potency: 31.6 µM (active)
[4]
  Potency: > 46 µM
[5]
  Potency: inactive
[6]
  Potency: inactive

## COC(=O)[C@@]1(Cc2ccc(F)cc2)[C@H]2c3cc(C(=O)N4CCCC4)n(CCN4CNCC4=O)c3C[C@H]2CN1C(=O)c1ccccc1
[1]
  Potency: 15.8 µM (active)
[2]
  Potency: inactive
[3]
  Potency: inactive
[7]
  Potency: 7.94 µM (active)
[8]
  Potency: 2 µM (active)
[9]
  Potency: inactive

## COC(=O)[C@@]1(Cc2ccc(F)cc2)[C@H]2c3cc(C(=O)N4CCCC4)n(Cc4cccc5ccccc45)c3C[C@H]2CN1C(=O)c1ccccc1
[1]
  Potency: 15.8 µM (active)
[2]
  Potency: inactive
[3]
  Potency: inactive
[7]
  Potency: 1.58 µM (active)
[8]
  Potency: 2 µM (active)
[9]
  Potency: inactive
